{"source": "PubChem BioAssay (Tox21)", "note": "Results filed as inconclusive are left out. The source made the active and inactive calls. Calls come from the whole dose curve; as a rule, active = well fitted inhibition curve with a large enough effect in the repeat runs; inconclusive = weak or mixed curves; inactive = no such curve, though single readings can be large or run the other way. % is set by controls: 0 for no effect and ±100 for the full control effect; potency is the fitted concentration of half-maximal effect.", "data": [{"target": "Cytochrome P450 1A2 (Homo sapiens) (UniProt P05177)", "sequence (P05177 whole entry, looked up)": "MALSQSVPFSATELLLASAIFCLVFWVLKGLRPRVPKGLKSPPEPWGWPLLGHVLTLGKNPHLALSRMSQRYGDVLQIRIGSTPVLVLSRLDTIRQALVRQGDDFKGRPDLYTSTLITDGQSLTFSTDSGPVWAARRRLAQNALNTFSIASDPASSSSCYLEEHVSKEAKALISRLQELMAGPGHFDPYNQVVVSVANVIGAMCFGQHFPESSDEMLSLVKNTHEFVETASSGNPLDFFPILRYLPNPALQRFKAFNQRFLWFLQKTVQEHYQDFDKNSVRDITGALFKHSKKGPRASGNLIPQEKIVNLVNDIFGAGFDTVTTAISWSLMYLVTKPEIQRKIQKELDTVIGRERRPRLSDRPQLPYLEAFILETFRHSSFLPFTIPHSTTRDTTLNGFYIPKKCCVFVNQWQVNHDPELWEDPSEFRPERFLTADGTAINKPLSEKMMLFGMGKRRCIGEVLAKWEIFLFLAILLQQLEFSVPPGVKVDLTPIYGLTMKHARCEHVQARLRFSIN", "assay": "Cytochrome P450 Family 1 Subfamily A Member 2 (CYP1A2) small molecule antagonists: luciferase reporter qHTS assay (AID 1671199); note: nearly all actives have a fitted effect of over 50% in size", "conditions": "P450-Glo CYP1A2 enzyme, luciferin luminescence, 1 h; series mostly up to 115 µM; activity change, negative = inhibition: at the top concentration", "procedure,_shortened": "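Compounds were incubated with CYP1A2 and a luminogenic proluciferin substrate for 10 min at room temperature before the reaction was started with NADPH regeneration solution. After 1 h, detection reagent was added and light output, proportional to CYP activity, was recorded.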", "values": [{"smiles": "Cc1c(C)n(Cc2ccccc2)c2ccc(C(=O)OCCN(C)C)cc12", "Potency": "10.2 µM (active)"}, {"smiles": "S=P(N1CC1)(N1CC1)N1CC1", "Potency": "57.7 µM (active)"}, {"smiles": "O=S(O)O", "activity change, negative = inhibition": "-6.76% [at 23.6 µM] (inactive)"}, {"smiles": "CCNc1nc(NC(C)CC)nc(OC)n1", "note": "(stereo not drawn)", "Potency": "25.2 µM (active)"}, {"smiles": "NCCCCCCNCCCCCCN", "activity change, negative = inhibition": "-24.2% (inactive)"}, {"smiles": "CC(=O)O[C@@H]1C[C@@H]2CC[C@@]1(C)C2(C)C", "Potency": "39.9 µM (active)"}, {"smiles": "O=Cc1ccc(F)cc1", "activity change, negative = inhibition": "-15.2% (inactive)"}, {"smiles": "CCc1ccc(C)nc1", "activity change, negative = inhibition": "3.25% (inactive)"}, {"smiles": "CC(C)c1ccccc1N", "activity change, negative = inhibition": "-23.6% (inactive)"}, {"smiles": "Brc1ccccn1", "activity change, negative = inhibition": "-19.6% (inactive)"}, {"smiles": "CCCCCCC(C)OC(=O)COc1nc(F)c(Cl)c(N)c1Cl", "note": "(stereo not drawn)", "Potency": "5.64 µM (active)"}, {"smiles": "CC(C)=CCCC(C)O", "note": "(stereo not drawn)", "activity change, negative = inhibition": "-8.9% (inactive)"}, {"smiles": "C[Si](C)O[Si](C)C", "activity change, negative = inhibition": "-3.91% (inactive)"}, {"smiles": "C=CC(C)C#N", "note": "(stereo not drawn)", "activity change, negative = inhibition": "1.35% (inactive)"}, {"smiles": "O=C(O)c1cccc(Cl)n1", "activity change, negative = inhibition": "-21.2% (inactive)"}, {"smiles": "COc1ccccc1C=O", "activity change, negative = inhibition": "-21.9% (inactive)"}, {"smiles": "CCCCCCCC/C=C\\CCCCCCCC(=O)NCc1ccc(O)c(OC)c1", "Potency": "15.5 µM (active)"}, {"smiles": "CN(Cc1cc(Br)cc(Br)c1N)C1CCCCC1", "Potency": "32.3 µM (active)"}, {"smiles": "CCc1c(Br)c(Br)c(Br)c(Br)c1Br", "Potency": "11.2 µM (active)"}, {"smiles": "C=CC(=C)CC/C=C(\\C)CCC=C(C)C", "Potency": "15.1 µM (active)"}, {"smiles": "CCOC(=O)CC(C)O", "note": "(stereo not drawn)", "activity change, negative = inhibition": "-20.6% (inactive)"}, {"smiles": "C=C/C=C/C=C/CCCCC", "activity change, negative = inhibition": "-9.41% [at 23.6 µM] (inactive)"}, {"smiles": "COc1cccc(CCc2ccccc2OCC(CN(C)C)OC(=O)CCC(=O)O)c1", "note": "(stereo not drawn)", "Potency": "30.9 µM (active)"}, {"smiles": "CCCCCCCCCCCCCCCCCO", "activity change, negative = inhibition": "6.84% [at 23.6 µM] (inactive)"}, {"smiles": "c1cc[nH]c1", "activity change, negative = inhibition": "-18.2% (inactive)"}, {"smiles": "O=C[C@H](O)[C@H](O)[C@H](O)CO", "activity change, negative = inhibition": "-14.5% (inactive)"}, {"smiles": "N#CSCSc1nc2ccccc2s1", "Potency": "5.64 µM (active)"}, {"smiles": "CCN(CC)c1cccc(C)c1", "activity change, negative = inhibition": "-13.9% (inactive)"}, {"smiles": "CC(C)C(=O)OCc1ccccc1", "activity change, negative = inhibition": "-2.98% (inactive)"}, {"smiles": "CCN=C1C=CC(=C(c2ccc(N(CC)CC)cc2)c2ccc(N(CC)CC)cc2)c2ccccc21", "Potency": "25 µM (active)"}, {"smiles": "CC(COC(=O)c1ccccc1)OC(=O)c1ccccc1", "note": "(stereo not drawn)", "Potency": "5.64 µM (active)"}, {"smiles": "CC(C)(C)c1n[nH]c(=O)n(N)c1=O", "activity change, negative = inhibition": "-19.4% (inactive)"}, {"smiles": "COc1ccc2sc(C(=O)Nc3nnn[nH]3)c(OC(C)C)c2c1", "activity change, negative = inhibition": "-11.1% (inactive)"}, {"smiles": "Brc1ccccc1-c1ccccc1", "Potency": "16.6 µM (active)"}, {"smiles": "CCCCCCCCCCCCOC(=O)c1cc(O)c(O)c(O)c1", "activity change, negative = inhibition": "-16.9% (inactive)"}, {"smiles": "CCCCCCCCCC(=O)N(C)C", "Potency": "36.1 µM (active)"}, {"smiles": "OCCC(O)CO", "note": "(stereo not drawn)", "activity change, negative = inhibition": "-6.13% (inactive)"}, {"smiles": "C=CC(=O)OCCN(CC)CC", "activity change, negative = inhibition": "-18.2% (inactive)"}]}]}
